# Source: PubChem BioAssay AID449749 (Broad Institute, 2010)
# About 1,700 (81%) of roughly 2,100 compounds were called active. So high a share suggests a set chosen from earlier hits. The list shows a part of the results. Entries with a potency or affinity are not part of this list. Inconclusive results are not listed. The rule behind the calls is not given here.
# Biological target: Replicative DNA helicase DnaB (Mycobacterium tuberculosis (strain ATCC 25618 / H37Rv)) (UniProt P9WMR3)
# Experiment: DnaB intein splicing inhibitors, dose response, biochemical, M. tuberculosis H37Rv, cell-free fluorescence (AID 449749)
# Settings: series mostly up to 38 µM
# Replicative DNA helicase DnaB (Mycobacterium tuberculosis (strain ATCC 25618 / H37Rv)), sequence (P9WMR3 whole entry, looked up): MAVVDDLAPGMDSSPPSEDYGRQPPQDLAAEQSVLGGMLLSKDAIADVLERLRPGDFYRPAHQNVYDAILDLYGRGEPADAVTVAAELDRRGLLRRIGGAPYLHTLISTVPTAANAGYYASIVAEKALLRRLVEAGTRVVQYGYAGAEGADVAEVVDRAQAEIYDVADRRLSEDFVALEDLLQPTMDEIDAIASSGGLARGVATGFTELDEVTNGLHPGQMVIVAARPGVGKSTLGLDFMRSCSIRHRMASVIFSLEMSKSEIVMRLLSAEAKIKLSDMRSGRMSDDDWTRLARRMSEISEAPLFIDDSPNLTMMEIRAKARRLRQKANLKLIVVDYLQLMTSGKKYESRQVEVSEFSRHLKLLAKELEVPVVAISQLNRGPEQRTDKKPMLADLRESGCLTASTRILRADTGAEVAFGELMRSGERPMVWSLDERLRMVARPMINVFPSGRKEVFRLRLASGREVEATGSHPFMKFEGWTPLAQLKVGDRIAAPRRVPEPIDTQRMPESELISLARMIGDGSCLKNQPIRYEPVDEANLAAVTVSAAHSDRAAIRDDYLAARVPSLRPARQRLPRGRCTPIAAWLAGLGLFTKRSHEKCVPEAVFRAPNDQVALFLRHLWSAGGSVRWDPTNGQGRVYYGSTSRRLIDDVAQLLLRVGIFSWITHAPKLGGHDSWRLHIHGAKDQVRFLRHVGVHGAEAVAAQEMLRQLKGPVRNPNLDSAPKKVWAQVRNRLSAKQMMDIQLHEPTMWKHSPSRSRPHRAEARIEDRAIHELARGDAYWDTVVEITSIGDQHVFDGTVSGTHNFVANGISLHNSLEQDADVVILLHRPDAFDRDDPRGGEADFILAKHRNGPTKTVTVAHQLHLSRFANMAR
row,SMILES,outcome
1,OCCNC(=S)Nc1ccc2nsnc2c1,inactive
2,CCCCNC(=O)c1c(N)n(Cc2ccc3c(c2)OCO3)c2nc3ccccc3nc12,inactive
3,Cc1ccsc1C=Nc1ccc(O)cc1,inactive
4,C=CCn1c(N)c(C(=O)Nc2cccc(C)c2)c2nc3ccccc3nc21,inactive
5,CN1/C(=C/C(=O)c2nc(S(C)(=O)=O)ncc2Cl)C(C)(C)c2ccccc21,inactive
6,ONc1cccnc1-n1nc(C(F)(F)F)cc1C(F)(F)F,inactive
7,CCCCCn1c(N)c(C(=O)NCc2cccs2)c2nc3ccccc3nc21,inactive
8,O=[N+]([O-])c1cncc([N+](=O)[O-])c1Nc1cccc(O)c1,inactive
9,CCOc1ccc2c(c1)-c1c(ssc1=S)C(C)(C)N2,inactive
